In all, about 2,200 compounds went through this assay and about 1,500 (68%) were called active. Cut-off read from the data, not from the text of the source: active = inhibition above about 23%; inactive = the rest. So high a share suggests a set chosen from earlier hits. Not all results are given here.
target: Perilipin-5 (Homo sapiens) + 1-acylglycerol-3-phosphate O-acyltransferase ABHD5 (Homo sapiens) (UniProt Q00G26+Q8WTS1); assay: blockers of ABHD5 binding to perilipin-5 – biochemical, luminescence, confirmation (AID 651612); details: biochemical ABHD5-PLIN5 interaction, at 4 µM, stronger effect = higher value;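 note: 0% = DMSO vehicle wells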
Sequence (Q00G26 whole entry, looked up): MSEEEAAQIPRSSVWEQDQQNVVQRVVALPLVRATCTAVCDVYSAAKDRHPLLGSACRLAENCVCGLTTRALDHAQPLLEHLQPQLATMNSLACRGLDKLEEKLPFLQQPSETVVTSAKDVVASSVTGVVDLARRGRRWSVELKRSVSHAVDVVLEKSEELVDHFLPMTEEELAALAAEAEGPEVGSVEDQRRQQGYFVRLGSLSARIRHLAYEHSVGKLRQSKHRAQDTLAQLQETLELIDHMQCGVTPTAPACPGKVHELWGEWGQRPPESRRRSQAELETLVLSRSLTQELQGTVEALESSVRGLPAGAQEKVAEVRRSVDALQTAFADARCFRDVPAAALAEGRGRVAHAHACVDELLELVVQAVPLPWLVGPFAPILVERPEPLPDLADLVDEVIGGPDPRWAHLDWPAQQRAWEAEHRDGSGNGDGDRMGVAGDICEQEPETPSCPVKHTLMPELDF
Sequence (Q8WTS1 whole entry, looked up): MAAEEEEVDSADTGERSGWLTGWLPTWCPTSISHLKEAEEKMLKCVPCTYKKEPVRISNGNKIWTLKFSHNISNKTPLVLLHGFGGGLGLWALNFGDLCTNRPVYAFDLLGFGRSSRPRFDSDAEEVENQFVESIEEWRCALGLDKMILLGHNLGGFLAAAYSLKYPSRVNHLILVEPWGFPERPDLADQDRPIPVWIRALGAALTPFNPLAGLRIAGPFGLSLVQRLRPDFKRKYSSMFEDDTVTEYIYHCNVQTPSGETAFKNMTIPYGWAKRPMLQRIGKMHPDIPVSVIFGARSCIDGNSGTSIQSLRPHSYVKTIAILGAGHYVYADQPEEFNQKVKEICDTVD

| SMILES | inhibition |
| --- | --- |
| CN(C)CC1Oc2ccccc2OC1(O)c1ccccc1 (stereo not given) | 77.6% (active) |
| Cc1cccc(N2C(=O)NC(=O)/C(=C\c3cnn(-c4ccccc4)c3)C2=O)c1 | 66.4% (active) |
| COc1ccc(CN2C(=O)NC(=O)/C(=C\c3ccc(OC)c(OC)c3OC)C2=O)cc1 | 36.5% (active) |
| CCOC(=O)[C@]12Cc3ccccc3[C@H]1N(C1CCCCC1)C(=O)c1cc(OC)ccc12 | 23.3% (active) |
| CCc1nnc(NS(=O)(=O)c2ccc(N=Cc3c(O)n(-c4ccccc4)c(=O)[nH]c3=O)cc2)s1 | 7.03% (inactive) |
